This note sets out measurements from PubChem BioAssay AID1731 (National Center for Advancing Translational Sciences (NCATS), 2009).

The structures appear in SMILES notation. Active and inactive are the calls of the source. Entries that show only a call come without a potency. Calls come from the whole dose curve; as a rule, active = well fitted curve in the direction sought with a large enough effect; inactive = no such curve, though single readings can be large or run the other way.

Chain of Epidermal growth factor receptor (Homo sapiens) (P00533 whole entry, looked up): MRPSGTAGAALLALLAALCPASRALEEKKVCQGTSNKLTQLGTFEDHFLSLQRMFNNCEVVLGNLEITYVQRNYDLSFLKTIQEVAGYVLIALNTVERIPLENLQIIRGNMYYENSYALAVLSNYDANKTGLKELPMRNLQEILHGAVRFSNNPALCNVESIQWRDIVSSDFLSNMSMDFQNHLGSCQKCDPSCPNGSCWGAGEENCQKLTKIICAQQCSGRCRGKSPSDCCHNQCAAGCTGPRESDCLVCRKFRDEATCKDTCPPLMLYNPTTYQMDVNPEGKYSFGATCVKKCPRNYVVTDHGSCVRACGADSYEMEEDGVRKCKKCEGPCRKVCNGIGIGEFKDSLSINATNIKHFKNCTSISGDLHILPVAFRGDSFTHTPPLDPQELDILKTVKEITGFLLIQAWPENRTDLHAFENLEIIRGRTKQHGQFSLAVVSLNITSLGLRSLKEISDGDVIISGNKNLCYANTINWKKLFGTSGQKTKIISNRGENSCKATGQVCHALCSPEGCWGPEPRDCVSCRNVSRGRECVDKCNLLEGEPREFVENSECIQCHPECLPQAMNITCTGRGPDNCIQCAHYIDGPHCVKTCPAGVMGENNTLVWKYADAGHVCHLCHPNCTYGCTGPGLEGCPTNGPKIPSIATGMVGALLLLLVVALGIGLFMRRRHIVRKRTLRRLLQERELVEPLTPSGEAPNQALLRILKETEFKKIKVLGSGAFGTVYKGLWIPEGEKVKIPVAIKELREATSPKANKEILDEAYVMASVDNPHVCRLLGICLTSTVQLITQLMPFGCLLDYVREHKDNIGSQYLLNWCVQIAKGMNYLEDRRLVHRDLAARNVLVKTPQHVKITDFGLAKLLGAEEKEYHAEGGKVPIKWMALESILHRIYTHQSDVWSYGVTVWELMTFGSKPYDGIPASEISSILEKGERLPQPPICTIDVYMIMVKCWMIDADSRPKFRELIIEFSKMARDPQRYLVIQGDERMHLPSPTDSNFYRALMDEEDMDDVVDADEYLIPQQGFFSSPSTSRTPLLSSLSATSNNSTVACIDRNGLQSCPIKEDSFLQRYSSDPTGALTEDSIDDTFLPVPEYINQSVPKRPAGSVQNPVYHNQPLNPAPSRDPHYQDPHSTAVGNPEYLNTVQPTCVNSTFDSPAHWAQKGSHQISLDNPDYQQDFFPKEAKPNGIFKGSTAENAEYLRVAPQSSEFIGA

The test concerns the target Epidermal growth factor receptor (Homo sapiens) (UniProt P00533). Briefly: Assay for Inhibitors of the ERK Signaling Pathway using a Homogeneous Screening Assay: EGFR Kinase Inhibition. The note with it: homogeneous biochemical assay; series mostly up to 21.9 µM. An excerpt: qHTS Assay for Inhibitors of the ERK Signaling Pathway using a Homogeneous Screening Assay
NIH Chemical Genomics Center [NCGC]
NIH Molecular Libraries Screening Centers Network [MLSCN]
Assay Submitter (PI): Dr. Wei Zheng, NCGC/NIH
The Ras/extracellular-signal-regulated kinase (ERK) mitogen activated protein (MAP) kinase signaling pathway (ERK1/2 cascade) plays is a key role in transmitting signals from the cell surface to the nucleus (Nishida and Gotoh 1993; Chang and Karin, 2001). The cascade is initiated by the small G-protein Ras, which recruits Raf […], where activation occurs. Alternatively, this pathway can be activated by elevating intracellular cAMP.
Activation of the ERK pathway is essential in increased cell division and cell survival. Sustained and constitutive activation of the ERK pathway, however, has been linked to uncontrolled cell proliferation, increased cell survival, and tumor progression. Thus, the ERK has been as an attractive target for cancer chemotherapy in the past few years (Sebolt-Leopold and Herrera, 2004). Given its physiological and pathological importance, assessment of ERK phosphorylation has been broadly performed in both basic research and drug discovery. Most assays for the measurement of ERK phosphorylation use the antibody-based detection methods, such as western blot and ELISA. These assays require multiple reagent additions with cell wash steps and are not suitable for high-throughput screening.
The current cell-based ERK phosphorylation assay was performed using AlphaScreen platform. AlphaScreen is a two bead-based proximity-dependent chemical energy transfer luminescent assay platform. The assay reagents (ERK SureFire(TM) kit) were supplied from TGR BioSciences (Australia). In the presence of specific antibodies, phosphorylated ERK will bring "donor" and "acceptor" beads to a proximity range (<200 nm), and subsequently lead a chemical luminescent reaction upon exciting donor beads with 680 nm laser. To validate pathway hits from the cell-based assay, enzyme assays consisting of EGFR tyrosine kinase, Raf and MEK were used as a means of deciphering the enzymes of target for the prioritized group of compounds derived from the HEK-293 cell based assay. The compounds were tested against significant members of the ERK signaling pathway EGFR and EGFR mutants (EGFR L858R, EGFR T790M, and EGFR L858R T790M). In order to establish the specificity of the prioritized compounds for EGFR and EGFR mutants, the compounds were also assayed against other important ERK signaling pathway enzymes, c-RAF and MEK-1.
NCGC Assay Protocol Summary:
The HTRF kinase assay (components supplied as kit by Cisbio) was chosen for the EGFR and EGFR mutant enzyme assays that applied the time resolved fluorescence resonance energy transfer (TR-FRET) principle. A peptide substrate is labeled with a biotin that can bind to XL665 labeled streptavidin and the anti-phosphoresidue antibody is labeled with Eu+. Upon phosphorylation of the substrate, the antibody binds to phosphorylated substrate that enables TR-FRET detection in homogenous assay format.
An HTRF Kinease TK assay kit (Cisbio, Bedford, MA) was used to develop the EGFR and EGFR mutant assays (Harbert et al., 2008. Harbert C, Marshall J, Soh S, Steger K. Development of a HTRF Kinase Assay for Determination of Syk Activity. Current Chemical Genomics. 1: 20-26. 2008). EGFR and EGFR mutants were obtained from Invitrogen. The assay buffer was composed of 50 mM HEPES (pH 7.0), 5 mM MgCl2, 5mM DTT, 0.1 % NaN3, 0.1 % BSA and 0.1 mM orthovanadate.
The HTRF assays were preformed according to the HTRF Kinease TK kit. Optimization for each enzyme was preformed in 384 well format (data not included). All reagents were dispensed into 1536 well plates.
(1) Enzyme, […] EGFR at 3 nM final
(2) Compound, 22 nl, Library Compounds in 0.128 to 10 mM titration series or control
(3) Reagent, 1.5 ul 10 uM ATP and 0.25 uM substrate final
(4) Incubation for 30 min, Ambient conditions
[…]
Regarding `CN(C)c1cccc2c1C(=O)c1ccccc1C2=O`, the Potency entry was “inactive”.
Consider `Cc1ccc(NNc2c(C)nc3ccccc3nc2=O)cc1`, for which the Potency was 4470 nM (active).
In the case of `Cc1ccc2nc(=O)c(NNc3ccccc3)cnc2c1`, the Potency was 708 nM (active).
The entry for `O=C(Nc1nc(-c2ccccc2)cs1)c1ccc(N2CCOCC2)c([N+](=O)[O-])c1` is “inactive”.
Under `Cn1nc(-c2ccccn2)nc2c(=O)n(C)c(=O)nc1-2` stands “inactive”.
In the case of `Cc1nc2ccccc2nc(=O)c1NNc1ccccc1`, the Potency is 708 nM (active).
In the case of `Cn1c(=O)[nH]c2nnc(-c3ccc(Cl)c(Cl)c3)nc2c1=O`, the Potency entry was “inactive”.
As for `O=C1c2ccccc2C(=O)c2c1cccc2N1CCCC1`, the Potency entry was “inactive”.
Consider `CNc1cccc2c1C(=O)c1ccccc1C2=O`, for which the Potency result was “inactive”.
Take `Fc1ccc(Nc2ncnc3sc4c(c23)CCC4)cc1F`: the Potency was 70.8 nM (active).
For `CCn1c(=O)c2[nH]c(-c3ccccc3)nc2n(CC)c1=O`, the Potency entry was “inactive”.
Take `CS(=O)(=O)CCNCc1nc(-c2ccc3ncnc(Nc4ccc(OCc5cccc(F)c5)c(Cl)c4)c3c2)cs1`: the Potency was 8.9 nM (active).
Regarding `Cn1nc(-c2ccc(Cl)cc2)nc2c(=O)n(C)c(=O)nc1-2`, the Potency result was “inactive”.
On to `O=C1c2ccccc2C(=O)c2c(NCCCN(CCO)CCO)cccc21`, for which the Potency result was “inactive”.
Consider `COc1ccc(C(=O)c2ccc(Cl)c([N+](=O)[O-])c2)cc1`, for which the Potency entry is “inactive”.
Regarding `N#C/C(=C(/N)Sc1ccc(N)cc1)c1ccccc1C(F)(F)F`, the Potency result was “inactive”.
Regarding `CCN(CC)CCC(=O)Nc1cccc2c1C(=O)c1ccccc1C2=O`, the Potency result was “inactive”.
